Test results from PubChem BioAssay (NCI).
Compounds without any hit were thinned out: in the full panel of roughly 83,000, 20% have a hit.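 A percent growth of 40 corresponds to 60% growth inhibition; 0 means no net growth; -100 means all cells died. Active threshold: below 10.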 A number with no mark means an inactive call. Active and inactive are the calls of the source.

What was measured:
Assay in all cases: NCI-60 one-dose screen, 48 h (100 = growth as untreated, 0 = no growth, -100 = all killed)
[1] = tested on: HCT-15 colon; conditions: 10 µM
[2] = tested on: HT29 colon; conditions: 10 µM
[3] = tested on: SNB-75 CNS; conditions: 10 µM
[4] = tested on: SNB-19 CNS; conditions: 10 µM
[5] = tested on: U251 CNS; conditions: 10 µM
[6] = tested on: PC-3 prostate; conditions: 10 µM
[7] = tested on: SK-MEL-5 melanoma; conditions: 10 µM
[8] = tested on: UACC-62 melanoma; conditions: 10 µM unless noted
[9] = tested on: LOX IMVI melanoma; conditions: 10 µM
[10] = tested on: SK-MEL-28 melanoma; conditions: 10 µM

Compound	growth [1]	growth [2]	growth [3]	growth [4]	growth [5]	growth [6]	growth [7]	growth [8]	growth [9]	growth [10]
CC(C)=NNC(N)=S	73.5%	40.5%	93.5%	94.4%	88.2%	77.9%	90.2%	91%	69.7%	94.1%
CC(=O)OC(OC(C)=O)C1CCCO1 (stereo not given)	104%	106%	90.2%	109%	105%	95.5%	104%	95.2%	89.7%	97%
Cc1cccc(CO)c1	105%	108%	95.1%	107%	94.5%	104%	99.7%	104%	100%	109%
CC(=O)OC(C(=O)O)c1ccccc1 (stereo not given)	111%	104%	116%	115%	109%	91%	105%	112%		119%
O=C1c2ccccc2C(=O)c2c1ccc(C(=O)O)c2[N+](=O)[O-]	105%	93.8%	91.2%	109%	99.6%	94.8%	109%	106%		101%
Cc1cc(C(O)(c2ccc(Nc3ccccc3)cc2)c2ccc(Nc3ccc(S(=O)(=O)O)cc3)cc2)ccc1N (stereo not given)	-54% (active)	-78.4% (active)	16.8%	19.7%	-59.4% (active)	12.1%	-90.4% (active)	-22.7% (active)	-65.9% (active)	-86.9% (active)
O=C(NN=C1CCCCC1)C(=O)NN=C1CCCCC1	108%	98.6%	103%	110%	107%	89%	99.9%	109%	113%	100%
c1cc2cccc3c4cccc5cccc(c(c1)c23)c54	99.9%	110%	88.5%	99.5%	120%	93.5%	102%	93.2%		107%
O=C(Nc1cccc(NC(=O)Nc2cc(C(F)(F)F)ccc2Cl)c1)Nc1cc(C(F)(F)F)ccc1Cl	20.3%	12.4%	16.1%	36.2%	-17.2% (active)	1.7% (active)	29.4%	19.5%		34.4%
O=c1[nH][nH]c(=O)c2cc([N+](=O)[O-])ccc12	121%	103%	83.4%	108%	101%	104%	101%	112%	94.8%	115%
CCOC(=O)/C(C#N)=C/c1cccc(C)c1	108%	99%	80.8%	94.8%	98.2%		101%	92%	94.8%	109%
Nc1nc(N)c(N=Nc2ccc(C(=O)O)cc2)c(N)n1	109%	105%	103%	95.1%		101%	100%	94.4%	101%	103%
Cc1cc2nc(CO)[nH]c2cc1C	107%	102%	90.9%	98%	108%		112%		110%	108%
COc1ccccc1N=Nc1c(O)ccc2cc(S(=O)(=O)O)ccc12	107%	96.7%	69.6%	100%	99.5%	92.6%	103%		100%	111%
C[C@@H](c1ccccc1)[C@@H](C(=O)O)c1ccccc1	95.4%	103%	88.4%	92.4%	93.1%	94.5%	98.2%		98.4%	108%
Cc1ccc(C(=O)c2ccccc2)c(C)c1	105%	101%	84.4%	111%	110%	98.3%	107%		93.7%	109%
C=CCc1cc(C(C)=O)cc(OC)c1O	119%	108%	89.2%	105%	103%	106%		97.8%		110%
CCCNc1ccc(C2=NCCCN2)cc1	97.8%	96%	84.2%	102%	87.4%	94.6%	97.5%		95.1%	114%
O=[N+]([O-])c1cccc(N=Nc2ccc(O)cc2O)c1	48%	86.2%	69.7%	78.2%	63.7%	58.5%	74.2%		81.1%	99.1%
COC(=O)/C=C/C(=O)NC(N)=O	96.3%	102%	76.2%	104%	96.8%	96.5%	104%		97.1%	97.8%

Compound	growth [1]	growth [2]	growth [3]	growth [4]	growth [5]	growth [6]	growth [7]	growth [8]	growth [9]	growth [10]
CC1=CC(C)(C)NC(=S)N1c1ccc(S(=O)(=O)O)c2cccc(S(=O)(=O)O)c12	105%	133%	90.5%	109%	113%	92.5%	101%		107%	112%
CCc1nc(N)nc(N)c1-c1ccc(Cl)cc1	34.1%	47.5%	77%	88.4%	46.3%	60.5%	24.3%		31.2%	94.1%
NCC(=O)CCC(=O)O	106%	104%	104%	113%	96.7%	100%		114%	99.6%	103%
CN(c1ccccc1)c1ncnc2c1ncn2C	102%	102%	92.8%	102%	98.9%	95.8%	102%		98.5%	112%
O=C(N/N=C/c1ccccc1O)Nc1nn[nH]n1	91.1%	104%	85.7%	97.4%	104%	95.6%	99.3%		96.4%	111%
CCOC(=O)c1[nH]c(C)c(C(C)=O)c1C	103%	93%	78.2%	94.4%	91.2%		93.4%	100%	82.2%	97.4%
CCCCC(O)c1ccccc1 (stereo not given)	102%	-11.4% (active)	92.2%	110%	98.4%	97.9%		108%	96.4%	119%
Cc1cc(/C=C/c2ccc3cc(N(C)C)ccc3[n+]2C)c(C)n1-c1ccccc1	-29.5% (active)	4.1% (active)	-1.13% (active)	9.5% (active)	-11.9% (active)	-7.89% (active)	-96.8% (active)		-38% (active)	-63.9% (active)
Cc1ccc(C(=O)NC2c3ccccc3Oc3ccccc32)cc1	39.6%	23.4%	34.9%	49%	56.5%	53.4%	62.7%		45%	61.4%
CC1(C)OC(=O)C(c2ccsc2)C(=O)O1	109%	100%	92.5%	108%		85%	101%	105%	88.8%	115%
NC(C(=O)O)c1ccc([N+](=O)[O-])cc1 (stereo not given)	95.7%	149%	78.9%	99.6%	115%		105%	97.3%	101%	101%
CN(C)c1ccc2oc(=O)c3ccccc3c2c1	101%	86.7%	57.1%	81.3%	94.3%		94.9%			113%
COc1ccc(C(C)C=O)cc1 (stereo not given)	93.8%	112%	88.4%	107%	107%		123%	106%	105%	116%
O=C(O)[C@@H]1[C@H]2C[C@H]3c4[nH]c5ccccc5c4CCN3C[C@@H]2CC[C@@H]1O	106%	103%	88.4%	111%	114%		111%	99.4%	103%	120%
C/C(=N\O)C1(O)CCCCC1	93.6%	110%	91.7%	105%	95.1%	129%	87.9%		98.8%	114%
CC(=O)Nc1cccc(Cl)c1C	106%	97.1%	87.1%	107%	88.9%		102%		96.8%	107%
N#CC(=Nc1cccc(F)c1)C1=C(O)c2ccccc2C1=O	76%	105%	54.3%	90.4%		83%	90.7%	82.8%		
C=CC(=O)OCCCCCCCC	95%	124%	91.2%	101%	98.8%	106%	110%		101%	110%
Oc1ccc(Cc2ccccc2)c2cccnc12	29.2%	84.3%	21.3%	19.6%	12.6%	23.4%	3.49% (active)		4.75% (active)	32.2%
Brc1cnc2ccccc2c1	101%	102%	106%	95.5%	103%	97%	106%		101%	113%

Compound	growth [1]	growth [2]	growth [3]	growth [4]	growth [5]	growth [6]	growth [7]	growth [8]	growth [9]	growth [10]
O=[N+]([O-])c1ccc(O)c(S(=O)(=O)O)c1	98.1%	104%	98.6%	105%	102%	97.3%	121%		98.2%	116%
CN(C)c1nc2c([nH]1)c(=O)n(C)c(=O)n2C	108%	102%	102%	111%	93.4%	91.6%	101%		98.7%	110%
CCNc1nc2c(cnn2C)c(=O)[nH]1	122%	96.2%	88.6%	109%	97.8%	99%	96.7%		95%	118%
CCCCC1C(=O)N(c2ccccc2)N(c2ccccc2)C1=O	102%	104%	117%	102%	105%	98.9%	102%		99.4%	111%
CC(C)(C)c1cc(O)c(C(C)(C)C)cc1O	97.9%	98.3%	92.7%	49.2%	75.2%	76.3%	67.8%		98.1%	94.4%
COc1cc(C2c3cc4c(cc3C3OC(=O)C2C3CO)OCO4)cc(OC)c1OC (stereo not given)	3.35% (active)	-9.63% (active)	53.4%	46.6%	19.7%	19.2%	-0.321% (active)		7.4% (active)	49.4%
CC(=O)OCC1=CC2OC(=O)C3=COC(OC4OC(CO)C(O)C(O)C4O)C1C32 (stereo not given)	112%	106%	104%	111%	101%	110%	104%		111%	
O=C(NCO)c1ccccc1	101%	109%	89.8%	107%	105%		111%	93.8%	105%	105%
CC12CC3CC1C(C(=O)O2)C3C(=O)O (stereo not given)	104%	98.9%	102%	98.6%	103%	101%	104%		99.7%	106%
NC(=O)NC(=O)c1ccc(Cl)cc1	105%	94.3%	93.6%	111%		96.5%	107%	96.1%	103%	119%
C=CCNc1nnc(C)s1	104%	116%	102%	109%		89.6%	107%	97.1%	97.8%	104%
COc1cc(/C=C(\C#N)C(=O)c2ccccc2)ccc1OCc1ccccc1	98.9%	105%	91.7%	100%		95.2%	102%	97.2%	90.9%	112%
O=C(Nc1ccccc1C(=O)NCC1CC1)c1cccs1	93.8%	105%	70.3%	100%		94.6%	98.7%	98.4%	102%	110%
C=CCCCCCCCCCOC(C)=O	114%	103%	101%	98.3%		95.2%	101%	95.7%	99.2%	112%
S=C1NCc2cncnc2N1	95.4%	104%	86.6%	109%		96.1%	103%	108%	104%	107%
CCOC(=O)C1=C(Nc2ccc(Br)cc2)C(=O)N(CC)C1	91.4%	103%	94.7%	84%		101%	97.7%	84.2%	94.3%	101%
COCCCNC(=O)c1nnn2c1nc(N)c1cc(Cl)ccc12	85.6%	73.4%	70.6%	102%		80.6%	98.4%	80%	88.3%	87%
COc1cc2nc3cc([N+](=O)[O-])ccc3c(Cl)c2cc1OC	94.6%	105%	104%	106%		90.9%	99.1%	74.8%	105%	108%
